Screening results deposited in PubChem BioAssay by National Center for Advancing Translational Sciences (NCATS).
This is a sample that favours compounds with a hit; in the whole collection about 5.3% have one here.
ALOX12 inhib – qHTS Assay for Inhibitors of 12-hLO (12-human lipoxygenase); Polyunsaturated fatty acid lipoxygenase ALOX12 (Homo sapiens), P18054; purified 12-hLO, xylenol orange hydroperoxide absorbance; Potency, µM (doses to about 57.1 µM), for inactives: at the highest dose activity change, negative = inhibition, usual class: inhibitors; hit rate 0.12% among 150,000; AID 1452, 2008; also: potency is read from the fitted curve at half-maximal effect; nearly all actives have a fitted effect of over 55% in size
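Purified human 12hLO (150 nM final) was preincubated with compounds for 15 min at room temperature in 25 mM Hepes pH 7.0, 0.01% Triton X-100, then reacted with 40 uM arachidonic acid for 30 min. Hydroperoxide was detected with ferrous iron/xylenol orange.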
IMPase cell inh – qHTS Assay for Identifying the Cell-Membrane Permeable IMPase Inhibitors; Inositol monophosphatase 1 (Rattus norvegicus), P97697; inhibition (IP1 accumulation), % at 46.1 µM; AID 901, 2007; 120,000 tested, under 10 active; CHO-M1 cells, IP1 accumulation, HTRF TR-FRET ratio; active = well fitted curve in the direction sought with a large enough effect in the signal ratio, not every such curve was filed as active; inconclusive = small, poorly fitted or top-dose-only effect, or a change in a side signal; inactive = no such curve, though single readings can be large or run the other way; the % refers to the signal ratio;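 also: cells stimulated with carbachol in lithium chloride buffer; plate controls were DMSO basal wells for no effect and reference inhibitor wells for full effect; higher means more IMPase inhibition seen as more IP1 and lower FRET ratio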
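Measured: the HTRF emission ratio (665/620 nm) plus the 620 nm donor channel, each fitted to the Hill equation to give AC50. Cells were CHO-M1 given compounds up to 46 uM and a 30 min carbachol stimulation at 37C.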
ALOX15B inhib – qHTS Assay for Inhibitors of 15-hLO-2 (15-human lipoxygenase 2); Polyunsaturated fatty acid lipoxygenase ALOX15B (Homo sapiens), O15296; purified 15hLO-2, xylenol orange hydroperoxide absorbance; Potency, µM (series often up to 57.1 µM), for inactives: top-dose activity change, negative = inhibition, actives largely listed as inhibitors; hit rate 0.56% among 110,000; AID 881, 2007; also: potency is read from the fitted curve at half-maximal effect; nearly all actives have a fitted effect of over 60% in size
Target sequence (O15296 whole entry, looked up): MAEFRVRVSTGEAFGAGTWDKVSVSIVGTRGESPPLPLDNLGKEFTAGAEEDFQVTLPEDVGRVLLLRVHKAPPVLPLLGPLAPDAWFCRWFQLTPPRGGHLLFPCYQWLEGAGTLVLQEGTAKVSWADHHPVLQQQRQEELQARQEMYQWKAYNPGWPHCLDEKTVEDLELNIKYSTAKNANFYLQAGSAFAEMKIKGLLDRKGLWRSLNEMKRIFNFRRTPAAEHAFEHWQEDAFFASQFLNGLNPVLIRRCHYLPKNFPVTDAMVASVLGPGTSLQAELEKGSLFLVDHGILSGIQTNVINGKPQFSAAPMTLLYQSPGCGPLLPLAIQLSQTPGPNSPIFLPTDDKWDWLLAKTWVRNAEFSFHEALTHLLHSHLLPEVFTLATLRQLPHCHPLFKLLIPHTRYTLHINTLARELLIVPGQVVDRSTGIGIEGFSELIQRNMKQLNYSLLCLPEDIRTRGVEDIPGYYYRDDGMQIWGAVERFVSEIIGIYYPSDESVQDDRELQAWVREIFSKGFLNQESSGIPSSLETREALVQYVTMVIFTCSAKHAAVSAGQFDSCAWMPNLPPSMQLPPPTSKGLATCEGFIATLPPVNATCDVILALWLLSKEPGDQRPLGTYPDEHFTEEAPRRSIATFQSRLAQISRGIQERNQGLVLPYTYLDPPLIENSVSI
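Enzyme 50 nM, AA 45 uM, 25 mM Hepes pH 7.5 + 0.01% Triton X-100; cpd preinc 15 min RT, rxn 90 min RT; stop/detect with 200 uM XO + 300 uM Fe(II) in 50 mM H2SO4, 30 min; A573/A405.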
PNC assembly inh – High Content Assay for Compounds that inhibit the Assembly of the Perinucleolar Compartment | PC3M PTB-GFP, PNC prevalence imaging, 16 h; active compounds read low | activity change (PNC), negative = inhibition, % at 10 µM | hit rate 3.1% among 140,000 | AID 2417, 2010;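 active = readout at or below -70, meaning at least 70% loss of cells showing the perinucleolar compartment, a nuclear body marking cancer cells; inconclusive = readout between -30 and a set limit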;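 also: plate controls were DMSO wells for no effect and camptothecin positive control wells for full effect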
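PC3M cells stably expressing PTB-GFP, 750–1000 cells/well, treated 16 h at 37 °C with compound (23 nl of library stock), in duplicate. After paraformaldehyde fixation and Hoechst stain, imaged at 20x; PNC prevalence scored by image analysis.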
HPGD block – qHTS Assay for Inhibitors of HPGD (15-Hydroxyprostaglandin Dehydrogenase) | hit rate 4.3% among 150,000 | 15-hydroxyprostaglandin dehydrogenase [NAD(+)] (Homo sapiens), P15428 | Potency, µM, without a hit: at the top dose activity change, negative = inhibition, usual class: inhibitors | purified HPGD, NADH fluorescence kinetic, PGE2 substrate; active = well fitted inhibition curve with a large enough effect, not every such curve was filed as active; inconclusive = small, poorly fitted or top-dose-only effect, or another doubt; inactive = no such curve, though single readings can be large or run the other way; also: potency is read from the fitted curve at half-maximal effect
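20 nM HPGD preincubated 15 min at room temperature with compound in 50 mM Tris-HCl pH 8, 0.01% Tween 20. Started with 1 mM NAD+ and 30 uM prostaglandin E2; NADH fluorescence (360/450 nm) read 5 times over 30-s intervals, last minus first.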
IMPase Li inh – qHTS Assay for Identifying the Cell-Membrane Permeable IMPase Inhibitors: Potentiation with Lithium | CHO-M1 cells, IP1 TR-FRET (IP-One), carbachol + lithium | hit rate 0.35% among 210,000 | Potency, µM (top dose mostly 59.4 µM), inactives show top-dose activity, negative = IMPase inhibition, most hits filed as inhibitors;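 also: IP1 builds up when IMPase is blocked and the TR-FRET signal falls; potency is read from the fitted curve at half-maximal effect; plate controls were basal vehicle for no effect and high inhibitor control for full effect; nearly all actives have a fitted effect of over 50% in size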
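IP1 accumulation measured by competitive TR-FRET in lysed CHO-M1 cells after 30 min compound exposure at 37C, with a small lithium addition to potentiate weak responses. Hill-equation AC50 from ratio and donor-channel data.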
The depositor's hits bear a star; [ ] = another dose, or the depositor's remark. Unless noted, calls follow the shape of the dose curve; as a rule, active = well fitted curve in the direction sought with a large enough effect; inconclusive = small, poorly fitted or top-dose-only effect, or another doubt; inactive = no such curve, though single readings can be large; an effect the other way counts as inactive or inconclusive. Unless noted, % is scaled to controls: 0 for no effect and ±100 for the full control effect.

`Cc1ccc(Cn2c(SCC(C)C)nc3c2c(=O)n(C)c(=O)n3C)cc1` gave ALOX12 inhib 1%, IMPase cell inh -7, ALOX15B inhib 8%, PNC assembly inh inconclusive, HPGD block -25% and IMPase Li inh 37%[38.3 µM].
For CC(C)c1ccc(NC(=O)Cn2cc(S(=O)(=O)N3CCN(c4ccccc4F)CC3)c3ccccc3c2=O)cc1 the results were IMPase cell inh 5.
Screening O=c1ccc2cc3c([nH]c4ccc(Br)cc43)oc-2c1O returned ALOX12 inhib inconclusive, IMPase cell inh 6, ALOX15B inhib -20%[2.29 µM], PNC assembly inh 2, HPGD block 16µM* and IMPase Li inh 13%[38.3 µM].
Screening CCCNC(=O)c1ccc(SC)cc1OC returned ALOX12 inhib 2%, IMPase cell inh -1, ALOX15B inhib -6%, PNC assembly inh inconclusive, HPGD block 25µM* and IMPase Li inh -1%[38.3 µM].
COc1ccccc1OCCNC(=O)c1cc(SC)ccc1Cl was read as ALOX12 inhib -3%, PNC assembly inh -113*, HPGD block -2% and IMPase Li inh 2%.
CCC(Sc1nc2ccccc2[nH]1)C(=O)Nc1cc(C)on1 (configuration not stated) was read as ALOX12 inhib -2%, IMPase cell inh inconclusive, ALOX15B inhib -9%, PNC assembly inh 14, HPGD block -6% and IMPase Li inh 33%[38.3 µM].
Screening CC(=O)N1N=C(N)SC1(C)C returned IMPase Li inh -4%.
Screening Cc1cc2cc(CNC(=O)c3cccc([N+](=O)[O-])c3)ccc2n1C returned ALOX12 inhib -4%, PNC assembly inh 10, HPGD block inconclusive and IMPase Li inh 4%.
`COC(=O)c1c(-c2ccc(OC)c(OC)c2)csc1N` gave ALOX12 inhib -21%, IMPase cell inh 1, ALOX15B inhib -22%, PNC assembly inh -15, HPGD block 28µM* and IMPase Li inh 54%[38.3 µM].
Screening CCOC(=O)c1ccc(NC(=O)COC)cc1 returned ALOX12 inhib 1%, IMPase cell inh 3, ALOX15B inhib 0%, PNC assembly inh -89*, HPGD block -13% and IMPase Li inh 4%[38.3 µM].
O=C1CCCc2c1cc(C(=O)Nc1ccc(Br)cn1)c(=O)n2-c1ccccc1 was read as ALOX12 inhib 1%, IMPase cell inh 4, ALOX15B inhib inconclusive, PNC assembly inh -8, HPGD block 35µM* and IMPase Li inh 20%[38.3 µM].
`S=C(NCC1CCCO1)Nc1ccc(Cl)c(Cl)c1` (configuration not stated) gave IMPase Li inh 4%.
For Cc1nc(N2CCOCC2)c2nc(-c3ccccc3)n(CCCN3CCOCC3)c2n1 the results were ALOX12 inhib 0%, ALOX15B inhib 5%, HPGD block inconclusive and IMPase Li inh -4%.
Screening O=C(O)C[C@H](NC(=O)CP(=O)(O)O)C(=O)O.[NH-][C@@H]1CCCC[C@@H]1[NH-].[Pt] returned ALOX12 inhib 1%[11.4 µM], ALOX15B inhib 2%[11.4 µM], HPGD block 2% and IMPase Li inh 0%.
COc1ccc(N(CC(=O)Nc2cccnc2)S(C)(=O)=O)cc1 was read as IMPase Li inh -1%.
Screening O=C(CCNC(=O)c1ccccc1Cl)Nc1ccc(Cl)c(C(F)(F)F)c1 returned ALOX12 inhib -5%, PNC assembly inh -21, HPGD block 22µM* and IMPase Li inh 4%.
For CN(Cc1ccco1)C(=O)c1c[nH]c2ccc(S(=O)(=O)Nc3ccc4c(c3)OCCO4)cc2c1=O the results were ALOX12 inhib -7%, PNC assembly inh 37, HPGD block 18µM* and IMPase Li inh -8%.
O=[N+]([O-])c1cccc(NC(=S)NCCc2ccccc2)c1 was read as ALOX12 inhib -60%, IMPase cell inh 19, PNC assembly inh 43, HPGD block 7.9µM* and IMPase Li inh -7%.
COc1cccc2c(=S)c(CCC(C)=O)c(C)[nH]c12 was read as ALOX12 inhib -1%, IMPase cell inh -20, PNC assembly inh 12, HPGD block inconclusive and IMPase Li inh 10µM*.
For COC(=O)c1sc(N2C(=O)C(=O)/C(=C(/O)c3ccccc3)C2c2ccco2)nc1C (configuration not stated) the results were ALOX12 inhib 16%, PNC assembly inh -84*, HPGD block 25µM* and IMPase Li inh -18%.
Screening O=C(CP(=O)(c1ccccc1)c1ccccc1)N/N=C/c1cc(Br)cc(Br)c1O returned ALOX12 inhib 2%, IMPase cell inh -11, PNC assembly inh -30, HPGD block 0.14µM* and IMPase Li inh 0%.
For CCOC(=O)N1CCC(N2Cc3cccc(C(=O)Nc4cccc(F)c4)c3C2=O)CC1 the results were IMPase Li inh 11%.
Nc1ccccc1SC1CC(=O)N(Cc2ccccc2)C1=O (configuration not stated) was read as IMPase Li inh -1%.
Screening CCOc1ccccc1NC(=O)CSc1nnc(-c2ccccn2)n1Cc1ccco1 returned ALOX12 inhib -8%, IMPase cell inh inconclusive, ALOX15B inhib -13%, PNC assembly inh -82*, HPGD block -16% and IMPase Li inh -4%[38.3 µM].
For Cc1cc(C)nc(SCc2cc(=O)c(OC(=O)c3ccc(S(=O)(=O)N(C)C)cc3)co2)n1 the results were ALOX12 inhib 2%, IMPase cell inh -5, PNC assembly inh inconclusive, HPGD block -28% and IMPase Li inh -3%.
Cc1[nH]n(C(N)=S)c(=O)c1N=Nc1ccc2ccccc2c1 was read as IMPase Li inh 9%.
Screening Cc1ccc(S(=O)(=O)C(C#N)c2nc3ccccc3nc2N2CC(C)OC(C)C2)cc1C (configuration not stated) returned ALOX12 inhib -6%, IMPase cell inh 0, ALOX15B inhib -23%, PNC assembly inh -139*, HPGD block 2% and IMPase Li inh 4%[38.3 µM].
Screening COCC(=O)Nc1ccc(Nc2ccccc2)cc1 returned ALOX12 inhib -2%, IMPase cell inh 4, ALOX15B inhib inconclusive, PNC assembly inh 40, HPGD block inconclusive and IMPase Li inh 5%[38.3 µM].
